# Screening data: PubChem BioAssay, National Center for Advancing Translational Sciences (NCATS)
# DRD3 agonist = qHTS of D3 Dopamine Receptor Agonist: qHTS. AID 652048, 2013. D3R DiscoveRx beta-arrestin cells, luminescence, 90 min. max activation, %. 410,000 tested, 0.58% active; in the data active = max activation above about 30%; also: 0% is about no effect
# Target sequence (P35462 whole entry, looked up): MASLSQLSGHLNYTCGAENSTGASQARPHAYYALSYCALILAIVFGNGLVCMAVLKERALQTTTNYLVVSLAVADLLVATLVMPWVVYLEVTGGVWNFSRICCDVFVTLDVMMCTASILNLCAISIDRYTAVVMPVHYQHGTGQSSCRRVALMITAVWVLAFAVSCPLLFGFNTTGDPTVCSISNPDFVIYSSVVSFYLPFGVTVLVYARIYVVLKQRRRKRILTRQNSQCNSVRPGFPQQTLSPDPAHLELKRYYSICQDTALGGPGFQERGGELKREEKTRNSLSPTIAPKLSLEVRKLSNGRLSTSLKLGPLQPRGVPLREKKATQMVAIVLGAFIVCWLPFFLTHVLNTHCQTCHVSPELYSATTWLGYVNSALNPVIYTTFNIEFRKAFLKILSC
#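 Agonist-mode cell screen: cells plated at 1500/well and incubated overnight at 37 °C, then exposed to library compounds for 90 min at 37 °C. Detection reagent was added for 30–60 min at room temperature, and luminescence was read.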
# DRD3 antagonist = qHTS of D3 Dopamine Receptor Antagonist: qHTS; max response, negative = inhibition, %; 360,000 tested, 2.5% active; AID 652054, 2013; D3R cells, DiscoveRx beta-arrestin luminescence, antagonist mode; active compounds read low; D(3) dopamine receptor (Homo sapiens), P35462; in the data active = max response below about -50%; also: % is scaled to controls: 0 for no effect and ±100 for the full control effect
#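 Cells plated overnight at 1500 cells/well, then exposed to library compounds with dopamine controls for 90 minutes at 37 degrees C. DiscoveRx reagent added for 30–60 minutes at room temperature; luminescence read, quantitative HTS format.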
# TRPML1 inh = qHTS for Inhibitors of the Human Mucolipin Transient Receptor Potential 1 (TRPML1); Mucolipin-1 (Homo sapiens), Q9GZU1; TRPML1-inducible cells, Ca2+ dye fluorescence, FDSS; active compounds read low; inhibition of EC80 agonist-evoked calcium signal; activity change, negative = inhibition, % (concentration not given with the values); 390,000 tested, 0.02% active; AID 624415, 2012; in the data active = activity change below about -50%;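 also: stimulus is agonist 54-4 at its EC80 concentration; % is scaled to controls: 0 for no effect and ±100 for the full control effect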
#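 Tet-induced TRPML1-DL cells loaded with Ca8 no-wash calcium dye were read kinetically on FDSS. Compound addition was followed by EC80 agonist 54-4 (4 uM final); inhibition was read over 110 s.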
# TRPML1 ag = qHTS for Agonists of the Human Mucolipin Transient Receptor Potential 1 (TRPML1) | 410,000 tested, 0.12% active | activation, % (test concentration not listed) | TRPML1-expressing cells, Ca2+ dye fluorescence, FDSS | Mucolipin-1 (Homo sapiens), Q9GZU1 | AID 624414, 2012; in the data active = activation above about 50%; also: 0% is about no effect
#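 Calcium fluorescence on an FDSS kinetic reader gave the read-out. Tet-induced TRPML1-DL cells were plated overnight, dye-loaded (Ca8 with quencher, 45-90 min, room temperature, dark), then read 110 s after compound addition, and again 110 s after 4uM final 54-4 (EC80).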
# An asterisk follows results filed as active; u = inconclusive; x = no result shown; ! = a repeat was not active. Compounds with a hit are over-represented: about 2.9% of the library has one in this group of screens.
SMILES,DRD3 agonist,DRD3 antagonist,TRPML1 inh,TRPML1 ag
COc1cccc(CSc2nc3n(n2)C(CC(C)C)C(C(=O)Nc2ccccc2C)=C(C)N3)c1 (configuration not stated),-8,x,3,1
Cc1nc(-c2ccccc2O)n(S(=O)(=O)N(C)C)n1,31*,13,-12,-1
COc1ccc(N2CCCC2)c(NC(=O)COc2ccccc2Cl)c1,4,15,-5,0
Cc1nc2ccc(S(=O)(=O)N(C)CC(=O)Nc3ccc(Br)c(C)c3)cc2s1,13,x,-4,3
COc1ccc(C(NC(=O)C2CCN(CCOc3ccc(Cl)cc3Cl)CC2)c2cccs2)cc1 (configuration not stated),61*,255,11,1
Cn1c(=O)[nH]c(=O)c2c1nc(Br)n2CCSc1nc2ccccc2o1,-6,-70*,-11,1
CCOC(=O)C1CCCN(CCC(=O)Nc2ccc(Br)c(C)c2)C1 (configuration not stated),-9,-54*,-11,-1
CCOc1ccc(S(=O)(=O)Nc2cccc(C(=O)NCC(c3ccco3)N(C)C)c2)cc1 (configuration not stated),-33,-56*,-12,6
CCCCc1ccc(CC2S/C(=C(\C#N)C(=O)N3CCOCC3)N(c3ccccc3)C2=O)cc1 (configuration not stated),4,9,0,0
COc1ccc(-c2sc3ccc(OC)cc3c2C#Cc2cncn2C)cc1,34*,120,5,0
Cc1cc(C)cc(Nc2nc3c(S(=O)(=O)c4cccc(Cl)c4)nnn3c3ccsc23)c1,54*,x,21,1
Oc1ccc(CN2CCN(c3ccccc3)CC2)c2cccnc12,-26,-100*,-3,-1
COc1ccc(CNCC2COc3ccccc3O2)cc1 (configuration not stated),4,-100*,x,x
CCC(CN)CC(C)CCNCC(O)CNCC(C)CC(CC)CN (configuration not stated),-6,x,x,x
CN(C)c1nc(N)nc(-c2cccnc2)n1,-3,-12,-11,1
CCc1nc2ccc(C(=O)N3CCN(C(=O)c4ccco4)CC3)cn2c1N(C)Cc1cccs1,2,72,x,-1
CC(C)(C)c1ccccc1OCCCCCNCCO,-25,-86*,-9,2
CC(C)(C)C1CCC(N2CCN(c3ccccc3)CC2)CC1 (configuration not stated),1,-53*,-3,1
COc1cc(C(C)=O)ccc1OCC(O)CN1CCN(c2ccccn2)CC1 (configuration not stated),78*,7,14,0
Cc1ccc(S(=O)(=O)N2CCc3ccccc3C2CN2C(=O)c3ccccc3C2=O)cc1 (configuration not stated),1,4,-19,87*
C[C@@H]1CN([C@H](C)CO)C(=O)CCCn2nncc2CO[C@@H]1CN(C)C(=O)Nc1ccc2c(c1)OCO2,-10,-60*,10,0
COc1ccccc1C(=O)Nc1ccccc1C(=O)OCc1cc(=O)n2ccsc2n1,-15,x,3,-1
O=C(c1noc2c1CCCCC2)N1CCN(c2cccc(Cl)c2)CC1,-7,x,30,1
CC(C)C[C@@H](CNCC(=O)[C@H](CC(=O)O)NC(=O)c1[nH]cnc1C(=O)N[C@H](CN)CC(C)C)NC(=O)c1nc[nH]c1C(=O)N[C@@H](C)C(=O)O,3,-53*,21,0
COc1ccc2nc(NC(=O)c3ccc(S(=O)(=O)N4CCCC(C)C4)cc3)sc2c1 (configuration not stated),-1,x,11,1
SMILES,DRD3 agonist,DRD3 antagonist,TRPML1 inh,TRPML1 ag
Oc1ccc2ccccc2c1/C=C/c1ccc2c(Br)cc(Br)c(O)c2n1,-17,-104*,2,3
COc1ccc(C)cc1NC(=O)NC1CCN(Cc2ccccc2)CC1,-25,-83*,4,2
COc1ccc(CCNC(=O)CCN2C(=O)COc3ccccc32)cc1OC,0,4,-10,0
CCN(CC)CCNC(=O)c1ccc(Sc2ccc(Cl)cc2)c(NC(C)=O)c1,-16,-77*,-29,0
Cc1ccccc1-c1cc(C(=O)Nc2nc3c(s2)CCCC3)c2ccccc2n1,-58,-91*,-11,3
CN(C)c1ccc(/C=C/c2ccnc3c(N)cccc23)cc1,x,x,x,11
Cc1ccc(CN2CCN(CC(=O)NCc3ccccc3Cl)C2=O)cc1,0,x,-16,-1
Cc1ccccc1N1C(=O)c2sc3nc4c(c(=O)n3c2C1=O)CCC4,-3,-57*,-4,-1
COc1ccc(-c2cc(C(C)=O)c(C)n2CCC(=O)Nc2cccc(C)c2C)cc1,-1,x,-13,3
O=C(CSc1nc(=O)n(Cc2ccccn2)c2c1CCC2)Nc1ccccc1,-1,x,22,1
COc1nccnc1NS(=O)(=O)c1ccc(N=Cc2c(C)[nH]n(-c3ccccc3)c2=O)cc1,-11,u,-2,2
COC(=O)c1cc(Cl)c(NC(=O)c2ccc(C(C)(C)C)cc2)cc1OC,70*,29,27,2
O=S1(=O)CCOC[C@H](c2ccccc2)N1Cc1ccc(Cl)cc1Cl,x,x,x,0
O=C(NCC(=O)N1CCN(C/C=C/c2ccccc2)CC1)c1ccc(Br)cc1,-7,-12,2,2
CCN1CCN(c2ncc(C(=O)N3CCCc4ccccc43)c3ccccc23)CC1,4,-69*,1,0
O=c1c2ccccc2[nH]c(=S)n1CCCN1CCN(c2ccccc2)CC1,-11,-71*,-22,2
Cc1cc(C)c(C)c(OCCNCc2ccccc2)c1,-12,-77*,-9,1
O=C(C[n+]1cccc(Br)c1)c1cccc([N+](=O)[O-])c1,x,x,x,0
Cc1ccc(C)c(CN2C(=O)c3ccccc3S(=O)(=O)c3ccc(C(=O)N4CCCCC4)cc32)c1,1,x,18,-1
Cc1cccc(N2C(=O)CS/C2=N\NC(=O)c2ccc(Br)cc2)c1C,-3,-79*,-5,0
c1ccc(-n2nnnc2NCCc2c[nH]c3ccccc23)cc1,-3,-52*,17,0
O=C(Nc1nc2c(F)cccc2s1)c1ccc([N+](=O)[O-])o1,-7,u,10,0
CCCOc1ccc(C2C(=O)N(C3CCC(C)CC3)CC(=O)N2Cc2cccc(OC)c2)cc1OC (configuration not stated),-2,x,-7,1
Nc1ccc(C(=O)OCc2nc3ccccc3s2)cc1,-5,-51*,19,-1
Fc1cccc(CCN2CCN=C2Nc2ccccc2)c1,-65,-74*,-3,9
O=S(=O)(Nc1cccc2ccccc12)c1cccc2ccccc12,x,x,9,4
Cc1ccc(NC(=O)Cn2nc(C)c3nn(-c4ccc(Cl)cc4)c(C)c3c2=O)cc1F,0,x,-12,0
